The source of these data is PubChem BioAssay (Tox21).

Inconclusive results are not listed. Entries that show only a call come without a potency. Active and inactive are the calls of the source. Calls come from the whole dose curve.
Potency is the fitted concentration of half-maximal effect.

The nature of the test: Nuclear factor erythroid 2-related factor 2/antioxidant responsive element (Nrf2/ARE) small molecule agonists: luciferase reporter gene qHTS assay in human keratinocytes (AID 1919969). Note: nearly all actives have a fitted effect of over 35% in size. Particulars: KeratinoSens HaCaT ARE-luciferase, luminescence, 24 h; series mostly up to 92.4 µM. (Reporter assays use an easily measured gene product as a stand-in for the process of interest.)
Take `CCN(CC)C(=O)N[C@@H]1C=C2c3cccc4[nH]cc(c34)C[C@@H]2N(C)C1`: the Potency result is “inactive”.
Take `O=[N+]([O-])c1ccc2c3c(cccc13)CC2`: the Potency entry is “inactive”.
The entry for `CCCN(CCC)C(=O)Cc1c(-c2ccc(Cl)cc2)nc2ccc(Cl)cn12` is “inactive”; for `CC(C)[C@H](C(=O)O[C@H](C#N)c1cccc(Oc2ccccc2)c1)c1ccc(Cl)cc1` it is “inactive”; for `CCC(C(N)=O)N1CCCC1=O` (centres undefined) it is “inactive”.
`CCOC(=O)C(Cl)Cc1cc(-n2nc(C)n(C(F)F)c2=O)c(F)cc1Cl` (centres undefined): the Potency entry was “inactive”.
For the compound `CCO/N=C(\CC)C1=C(O)CC(c2c(C)cc(C)cc2C)CC1=O` (centres undefined), the Potency result is “inactive”.
`Oc1ccc2ccc3cccc4ccc1c2c34`: the Potency is 61.1 µM (active).
As to `O=C(O)CCCCCCNC1c2ccccc2CCc2ccccc21`, the Potency entry is “inactive”.
In the case of `COP(=O)(OC)O/C(=C\Cl)c1cc(Cl)c(Cl)cc1Cl`, the Potency was 68.6 µM (active).
Turning to `CS(=O)(=O)c1ccc(C(=O)C2C(=O)CCCC2=O)c(Cl)c1COCC(F)(F)F`, the Potency result is “inactive”.
Regarding `O=C(N/N=C/c1ccc([N+](=O)[O-])o1)c1cc([N+](=O)[O-])cc([N+](=O)[O-])c1O`, the Potency was 29.8 µM (active).
For `CCCCC(=O)Cl`, the Potency result is “inactive”.
As for `COC(=O)C(C)N(C(=O)c1ccco1)c1c(C)cccc1C` (centres undefined), the Potency entry is “inactive”.
With `COc1cnc(OC)n2nc(NS(=O)(=O)c3c(OCC(F)F)cccc3C(F)(F)F)nc12`, the Potency result was “inactive”.
`COC1=CC(=O)O[C@@H](CCc2ccccc2)C1`: the Potency result is “inactive”.
The entry for `O=C1C(Cl)C(CCl)CN1c1cccc(C(F)(F)F)c1` (centres undefined) is “inactive”.
As for `ClC(Cl)C(Cl)Cl`, the Potency entry was “inactive”.
`CCCCCCCC(=O)Cl`: the Potency entry is “inactive”.
